Shown are actives, neighbours in structure and some others; about 8% of the full set was active somewhere.
HCMV antiviral: human cytomegalovirus inhibition; HFF cells, HCMV-luciferase reporter, 72 h; active compounds read low; activity change, negative = inhibition, % at 57.5 µM; 410,000 compounds, 4.5% hits; in the data active means activity change below about -60%; inconclusive means no clear call, values can overlap the other calls; inactive means above about -39%; further: on the % scale 0 is the no-effect control and ±100 the full control effect
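Screen run at 2 compound doses on HFFs infected with reporter HCMV, MOI 1 PFU/cell. Luciferase activity from cell lysates at 72 h post infection gave inhibition relative to buffer-only and Salinomycin wells.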
FMDV inh: foot and mouth disease virus antiviral activity; FMDV antiviral cell-based qHTS; AID 1159524; Potency, µM (doses to about 57.9 µM), for inactives: at the highest dose activity change, negative = inhibition, usual class: inhibitors; 410,000 compounds, 1.2% hits; calls by dose curve; tested in HEK293T cells; further: read-out not given here; potency means the concentration at half of the fitted maximal effect; on the % scale 0 is the no-effect control and ±100 the full control effect; nearly all actives have a fitted effect of over 45% in size
MARV entry inh: Marburg virus entry inhibition | Potency, µM (highest dose often 37.8 µM), inactives show top-dose activity change, negative = inhibition, most hits filed as inhibitors | 300,000 compounds, 1.8% hits | Marburg virus pseudotyped entry inhibition, cell reporter; calls by dose curve; tested in HEK293 cells; further: potency means the concentration at half of the fitted maximal effect; on the % scale 0 is the no-effect control and ±100 the full control effect
LASV entry inh: blocks Lassa virus binding to or entry into cells. Lassa virus pseudotype entry inhibition, cell reporter. Potency, µM (titrated, usually from 37.9 µM), without a hit: at the highest dose activity change, negative = inhibition, usual class: inhibitors. 300,000 compounds, 1.2% hits; calls by dose curve; tested in HEK293 cells; further: potency means the concentration at half of the fitted maximal effect; on the % scale 0 is the no-effect control and ±100 the full control effect; nearly all actives have a fitted effect of over 50% in size
HCV inh: inhibitors of hepatitis C virus infection. Potency, µM (series often up to 41.8 µM), for the others: top-dose activity change, negative = inhibition, hits mostly inhibitors. Huh7.5.1 HCVcc-Cre infection, luciferase reporter, 44 h. 340,000 compounds, 3.4% hits; active means well fitted inhibition curve with a large enough effect; inconclusive means small, poorly fitted or top-dose-only effect, or another doubt; inactive means no such curve, though single readings can be large or run the other way; further: potency means the concentration at half of the fitted maximal effect; on the % scale 0 is the no-effect control and ±100 the full control effect
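1,000 cells/well; 4 h culture; + compound; + HCVcc-Cre (~0.5 moi); 44 h; luciferase substrate, RT 15 min; read 15 sec.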
SARS PLP yeast: SARS-CoV PLP inhibition in yeast; S. cerevisiae expressing SARS-CoV PLpro, growth rescue; Potency, µM (titrated, usually from 32.9 µM), without a hit: at the top dose activity, positive = growth rescue, most hits filed as activators; 330,000 compounds, 0.19% hits; calls by dose curve; further: potency means the concentration at half of the fitted maximal effect; 0% is about no effect; nearly all actives have a fitted effect of over 55% in size
The depositor's hits bear a star; ? = inconclusive; / = no result given; [ ] = dose if it differs, or a comment.

SMILES	HCMV antiviral	FMDV inh	MARV entry inh	LASV entry inh	HCV inh	SARS PLP yeast
COc1ccc(OC)c(CCNC(=O)c2cc3c(=O)oc4ccc(C)cc4c3s2)c1	-5.7	-12.5%	-27.9%[46.1 µM]	9.7%[46.1 µM]	/	/
Cc1cc2c(c(/C=C/C(=O)c3ccccc3)c1)OC1(C=C2)Oc2ccccc2C(=O)N1C (centres undefined)	-12.5	25.1µM*	?	?	12.6µM*	-0.3%
CCCCCC(=O)N1C[C@H](n2cc(-c3ccc(F)cc3)nn2)[C@@H](O)C[C@H]1c1ccc(C)cc1	/	/	/	2.7%[46.1 µM]	/	/
CCCCNC(=O)c1ccc(CS(=O)(=O)c2ccc(OC)cc2)o1	5.2	-25.7%	/	/	-1.9%	4.8%
O=C(c1nnnn1-c1ccc(Br)cc1)C1CC1	-25.8	/	/	/	/	/
COc1ccc(-n2ncc3c2CC(C)(C)CC3NC(=O)c2cnc(C)cn2)cc1 (centres undefined)	-64.1*	-15.1%	/	/	-0.8%	-2.5%
O=C(NCCc1ccccc1)c1ccc(-c2cccnc2)c2ccoc12	-19.8	15.7%	/	/	/	/
Cc1ccc(/C(N)=N/OC(=O)c2ccc(Cl)cc2Cl)cc1	22.3	-53.8%	7.08µM*	?	?	-86.6%
CC(C)C(=O)c1cn(Cc2ccccc2C#N)c2ccccc12	4.0	-26.3%	?	-23.1%	?	-12.6%
COC(=O)c1cc2oc(C)cc2n1CC(=O)Nc1ccc(C)c(C)c1	20.3	48.3%	1.2%	?	3.98µM*	-1.8%
COC(=O)c1cc2oc(C)cc2n1CC(=O)Nc1ccc(OC)c(OC)c1	7.9	-3.6%	-0.3%[46.1 µM]	/	/	/
Cc1ccccc1NC(=S)N1CCN(Cc2ccc3c(c2)OCO3)CC1	-28.1	?	?	-1.8%	9.4%	?
N#Cc1ccsc1NC(=O)c1cccc([N+](=O)[O-])c1	27.3	-21.1%	-7.7%[46.1 µM]	0.0%	10µM*	1.4%
Cc1cccc(CSc2nc3c(cc2C#N)CN(C)CC3)c1	32.6	3.3%	5.3%	9.1%	14.1µM*	-2.2%
CCCCNC(=S)N1CCN(Cc2ccc3c(c2)OCO3)CC1	-38.6	-20.3%	-0.6%[46.1 µM]	-15.6%	-13.4%	-6.8%
Cc1c(C(=O)Nc2ccccc2F)cnn1-c1ccccc1	38.4	15.8%	/	/	4.6%	-12.1%
Cc1ccc(S(=O)(=O)N(C)c2ccc(C(=O)N3CCN(Cc4ccc5c(c4)OCO5)CC3)cc2)cc1	-95.0*	15.8µM*	?	?	4.47µM*	6.8%
Cc1ccc(OCCCCCCN2CCNCC2)cc1	53.3	4.8%	14.1µM*	5.2%	?	/
CCOc1ccc(NC(=O)c2ccc(CN3CCc4ccccc4C3)cc2)cc1	?	?	?	-10.7%[46.1 µM]	2µM*	/
COCC(=O)N1CCC2(CCCN(Cc3ccc(C#N)cc3)C2)CC1	/	1.7%	/	/	/	/
Cc1cccc2c(N3CCCC3)nc(CNS(=O)(=O)c3ccc4ccccc4c3)nc12	/	3.7%	/	/	/	/
COc1ccc(-c2noc(CCC(=O)Nc3cc(Cl)c(OC)cc3OC)n2)cc1	-38.0	-21.2%	?	-4.3%	3.98µM*	2.9%
CCOC(=O)C1=C(CSc2nc3c(cc2C#N)CN(C)CC3)OC(N)=C(C#N)C1c1ccc(F)cc1 (centres undefined)	-0.7	0.0%	?	13.4%	10µM*	-9.5%
CC1=C(C(=O)Nc2cccnc2)C(c2ccc(F)cc2)n2nc(SCc3ccccc3F)nc2N1 (centres undefined)	8.1	7.5%	?	8.6%[46.1 µM]	/	/
CCOC(=O)c1noc2c1CCC2	8.8	-2.4%	/	/	/	/
SMILES	HCMV antiviral	FMDV inh	MARV entry inh	LASV entry inh	HCV inh	SARS PLP yeast
Cc1ccc2c(c1)N(CC(=O)NCCCN1CCN(C)CC1)C(=O)CO2	-69.1*	-2.9%	-9.1%[46.1 µM]	?	14.9%	-2.8%
COc1ccc(-c2noc(CCC(=O)NC3CCCCCC3)n2)cc1	-22.4	-9.7%	/	/	-25.7%	-5.8%
CCOC(=O)N1CCN(Cc2ccc3c(c2)CN(C(=O)c2ccc4ncccc4c2)CCO3)CC1	/	28.2µM*	/	/	/	/
CCCn1c(Nc2nc3ccccc3n2C)nc2ccccc21	-99.8*	?	?	-14.3%	?	-19.8%
C[n+]1ccc(/C=C/c2ccccc2O)c2ccccc21	-97.0*	-14.3%	2.7%[46.1 µM]	-2.5%	-18.2%	0.6%
Cc1cc(C)n(-c2nc3cc(Cl)ccc3nc2Nc2ccc(CC(=O)O)cc2)n1	2.1	-18.1%	3.8%[46.1 µM]	-4.9%[46.1 µM]	/	/

Bioassay records (PubChem)
